System: Vero E6 infected with SARS-CoV-2
Test: inhibition of SARS-CoV-2 cytopathic effect; higher = more antiviral protection, active = above 15
Conditions: 48 h

Measured: inhibition of SARS-CoV-2 cytopathic effect

C[C@H]1[C@@H](O)O[C@@H]2O[C@@]3(C)CC[C@H]4[C@H](C)CC[C@@H]1[C@@]24OO3
inactive: 1 nM 0.99% | 8.33 nM 1.14% | 100 nM 1.39% | 833.33 nM 1.43% | 10000 nM 0.11%

CC(C)CNc1ccnc(NCc2csc(-c3ccccc3)n2)n1
inactive: 1 nM 0.06% | 8.33 nM 1.07% | 100 nM 0.03% | 833.33 nM 0.39% | 10000 nM -2.77%

OC[C@H]1NCC[C@@H](O)[C@@H]1O [fagomine]
inactive: 1 nM -1.09% | 8.33 nM 1.34% | 100 nM 1.02% | 833.33 nM 2.42% | 10000 nM 0.75%

COc1cc2nccc(Oc3ccc(NC(=O)NC4CC4)c(Cl)c3)c2cc1C(N)=O [lenvatinib]
inactive: 1 nM -1.78% | 8.33 nM -0.25% | 100 nM -0.32% | 833.33 nM -0.03% | 10000 nM 8.44%

O=[N+]([O-])/C=C/c1ccc2c(c1)OCO2 [3,4-methylenedioxy-beta-nitrostyrene]
inactive: 1 nM -1.15% | 8.33 nM 0.64% | 100 nM -1.64% | 833.33 nM -3.16% | 10000 nM 7.29%

CCC1(c2ccccc2)C(=O)NCNC1=O [primidone]
inactive: 1 nM 0.5% | 8.33 nM -0.36% | 100 nM -1.1% | 833.33 nM 0.53% | 10000 nM 1.81%

OC[C@@H](O)[C@@H](O)CO [erythritol]
inactive: 1 nM -0.84% | 8.33 nM -2.36% | 100 nM -2.74% | 833.33 nM 0.56% | 10000 nM 0.5%

— the supplement of paper PMC13380429
